According to PubChem BioAssay (NCATS):
Inconclusive results are not listed. Active and inactive are the calls of the source. The call rests on the fitted dose curve; in most records, active means well fitted curve in the direction sought with a large enough effect; inconclusive means small, poorly fitted or top-dose-only effect, or another doubt; inactive means no such curve, though single readings can be large; an effect the other way counts as inactive or inconclusive.

Key:
NIH3T3 = experiment: qHTS assay to identify novel small-molecules to repurpose for Merkel cell carcinoma treatment (AID 1296009); conditions: MCC and control cell lines, CellTiter-Glo viability, 72 h; at 44.8 µM (top of the series) unless noted; further: nearly all actives have a fitted effect of over 60% in size
In short: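 Cells were incubated with compound for 72 hr at 37 degree celsius before CellTiter-Glo addition. Luminescence was normalized with no-cell wells as full cytotoxicity and DMSO as baseline.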

C33A = experiment: Primary qHTS to identify gynecologic anti-cancer compounds using libraries of approved drugs and bioactive compounds (AID 1345084); conditions: Gynecologic cancer cell panel viability, ATPlite luminescence, 48 h; series mostly up to 57.5 µM; further: nearly all actives have a fitted effect of over 55% in size
In short: (§1)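 Measured: luminescence after ATPlite addition (15 min, RT). Exposure: 48 h, 37 C, 5% CO2.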

CASKI = experiment: as above; conditions: Gynecologic cancer cell panel viability, ATPlite luminescence, 48 h; series mostly up to 57.5 µM
In short: as §1

Es-2 = experiment: as above; conditions: Gynecologic cancer cell panel viability, ATPlite luminescence, 48 h; series mostly up to 57.5 µM
In short: as §1

HeLa = experiment: as above; conditions: Gynecologic cancer cell panel viability, ATPlite luminescence, 48 h; series mostly up to 57.5 µM
In short: as §1

Hek293T = experiment: as above; conditions: Gynecologic cancer cell panel viability, ATPlite luminescence, 48 h, control line for the selectivity index; series mostly up to 57.5 µM
In short: as §1

JEG-3 = experiment: as above; conditions: Gynecologic cancer cell panel viability, ATPlite luminescence, 48 h; series mostly up to 57.5 µM
In short: as §1

OV90 = experiment: as above; conditions: Gynecologic cancer cell panel viability, ATPlite luminescence, 48 h; series mostly up to 57.5 µM
In short: as §1

PA-1 = experiment: as above; conditions: Gynecologic cancer cell panel viability, ATPlite luminescence, 48 h; series mostly up to 57.5 µM
In short: as §1

SKOV3 = experiment: as above; conditions: Gynecologic cancer cell panel viability, ATPlite luminescence, 48 h; series mostly up to 57.5 µM
In short: as §1

Tov-21-G = experiment: as above; conditions: Gynecologic cancer cell panel viability, ATPlite luminescence, 48 h; series mostly up to 57.5 µM
In short: as §1

Tov112D = experiment: as above; conditions: Gynecologic cancer cell panel viability, ATPlite luminescence, 48 h; series mostly up to 57.5 µM
In short: as §1

Measured: Potency

COc1cc(CO)ccc1O[C@@H]1O[C@H](CO)[C@@H](O)[C@H](O)[C@H]1O
inactive: all assays above

CO[C@H]1c2cc(C(C)C)c(O)c(O)c2[C@@]23CCCC(C)(C)C2[C@@H]1OC3=O (some centres undefined)
inactive: all assays above

CC1CCC2(C(=O)OC3OC(CO)C(O)C(O)C3O)CCC3(C)C(=CCC4C5(C)CCC(O)C(C)(CO)C5CCC43C)C2C1(C)O (centres undefined)
inactive: NIH3T3 inactive [at 17.4 µM] | C33A | CASKI | Es-2 | HeLa | Hek293T | JEG-3 | OV90 | PA-1 | SKOV3 | Tov-21-G | Tov112D

C=C1CC[C@H]2[C@@](C)(CCC(OC3OC(CO)C(O)C(O)C3O)[C@@]2(C)CO)C1C(=O)CC1=CCOC1=O (some centres undefined)
inactive: NIH3T3 inactive [at 17.4 µM] | C33A | CASKI | Es-2 | HeLa | Hek293T | JEG-3 | OV90 | PA-1 | Tov-21-G | Tov112D

CCNC(=O)C1CC(F)(c2ccc(CN3CCCC3)c(F)c2)C1 (centres undefined)
inactive: all assays above
